The list is not random: actives were taken first. Their share in the collection is about 1.9%.
HttQ103 aggreg = mutant huntingtin aggregation inhibition; PC12 HttQ103-GFP aggregates, Acumen cytometry, 40 h; Potency, µM (series often up to 46.1 µM), actives largely listed as inhibitors; 220,000 compounds, 1.1% hits; AID 1688; also: nearly all actives have a fitted effect of over 60% in size
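PC12 cells with ecdysone-inducible HTT exon1 Q103-GFP, induced by 100 nM tebufenozide, given compounds in a concentration series. GFP aggregates (1–25 um, 6 SD above background) counted in lysates by laser-scanning cytometry, 488 nm excitation.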
IMPase Li cell = cell-permeable IMPase inhibitors with lithium potentiation; 210,000 compounds, 0.35% hits; AID 1457; Potency, µM (doses to about 59.4 µM), usual class: inhibitors; CHO-M1 cells, IP1 TR-FRET (IP-One), carbachol + lithium;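 also: IP1 builds up when IMPase is blocked and the TR-FRET signal falls; nearly all actives have a fitted effect of over 50% in size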
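CHO cells stably expressing M1 receptor (2000/well) were cultured 16–30 h, then exposed to compounds with a small lithium addition for 30 min at 37C. IP1 was measured by TR-FRET competition; AC50 from Hill fits.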
NPSR antagonist = neuropeptide S receptor (human) antagonism, cAMP. Q6W5P4. CHO-NPSR cells, cAMP TR-FRET, antagonist mode. 220,000 compounds, 1% hits. Potency, µM (series often up to 38.3 µM), usual class: inhibitors; also: nearly all actives have a fitted effect of over 50% in size
Target sequence (Q6W5P4 whole entry, looked up): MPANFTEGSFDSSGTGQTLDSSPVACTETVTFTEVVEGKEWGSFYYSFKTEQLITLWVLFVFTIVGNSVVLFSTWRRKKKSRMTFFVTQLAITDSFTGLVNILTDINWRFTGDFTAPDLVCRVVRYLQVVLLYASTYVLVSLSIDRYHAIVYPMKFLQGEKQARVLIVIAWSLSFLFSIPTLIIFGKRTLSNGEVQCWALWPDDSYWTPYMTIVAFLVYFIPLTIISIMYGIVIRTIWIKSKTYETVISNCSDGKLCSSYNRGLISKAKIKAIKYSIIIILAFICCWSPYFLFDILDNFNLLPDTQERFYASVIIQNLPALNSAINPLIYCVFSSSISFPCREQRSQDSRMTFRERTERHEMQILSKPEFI
ERK EGF inh = blocks ERK signaling stimulated by EGF; HEK293-V1b, EGF-stimulated phospho-ERK AlphaScreen; Potency, µM (doses to about 11.5 µM), actives largely listed as inhibitors; 130,000 compounds, 0.41% hits; also: nearly all actives have a fitted effect of over 55% in size
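HEK293 cells stably expressing V1b receptor, serum-reduced (1% FBS) overnight, pretreated 30 min with compound, then stimulated 5 min with 25 nM EGF; phospho-ERK detected by AlphaScreen SureFire. AC50 from Hill fits, normalized to DMSO and EGF.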
HTT ATP protect = cytoprotection in Huntington HTT-Q103 PC12 cell model; PC12 HTT-Q103 induced, cytoprotection, ATP luminescence, 40 h; Potency, µM (titrated, usually from 56.4 µM), usual class: activators; 230,000 compounds, 0.14% hits; AID 1471; also: nearly all actives have a fitted effect of over 45% in size
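Quantitative HTS on tebufenozide-induced (100 nM) PC12 cells expressing HTTQ103 exon 1–GFP; compounds tested as a concentration series; survival measured via cellular ATP.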
Hits are given with their value; [ ] = dose if it differs, or a comment. Calls follow the shape of the dose curve; as a rule, active = well fitted curve in the direction sought with a large enough effect; inconclusive = small, poorly fitted or top-dose-only effect, or another doubt; inactive = no such curve, though single readings can be large; an effect the other way counts as inactive or inconclusive.

`COc1ccc(Cn2c(-c3ccc(C)cc3)c[n+]3ccccc23)cc1` gave HttQ103 aggreg 8.9µM, IMPase Li cell inactive, NPSR antagonist inactive, ERK EGF inh inactive and HTT ATP protect inactive[1.9 µM].
O=c1c2oc3ccccc3c2[nH]c(=S)n1-c1ccccc1 was read as HttQ103 aggreg inactive, IMPase Li cell 8.9µM, NPSR antagonist inactive, ERK EGF inh inactive and HTT ATP protect inactive[10 µM].
For CC(C(=O)O)c1ccc2c(c1)Cc1cccnc1O2 (centres undefined) the results were HttQ103 aggreg inactive and HTT ATP protect inactive.
COc1cccc(OC)c1OCc1cc(C2C3CCCC=C3C(C#N)=C(N)C2(C#N)C#N)c(C)cc1C (centres undefined) was read as HttQ103 aggreg inactive, IMPase Li cell inactive, NPSR antagonist 3.2µM and HTT ATP protect inconclusive.
NCCCCCc1cnc[nH]1 was read as IMPase Li cell inactive and HTT ATP protect 0.79µM.
`Cc1cc(Cl)ccc1OCC(=O)N1CC(C)CC(C)C1` (centres undefined) gave HttQ103 aggreg inactive, IMPase Li cell inactive, NPSR antagonist inactive and HTT ATP protect inactive.
For O=c1ccn([C@H]2O[C@H](CO)[C@@H](O)[C@@H]2O)c(=O)[nH]1 the results were HTT ATP protect inactive.
CC1(OC(=O)C2CCCC2)C(=O)C=C2C=C(c3ccsc3)N(c3ccc(CO)cc3)C=C2C1=O (centres undefined) was read as IMPase Li cell inactive and HTT ATP protect inactive[10 µM].
`CC12CCC(C[N+](C)(CCC[N+](C)(C)C)C1)C2(C)C` (centres undefined) gave HttQ103 aggreg inactive and HTT ATP protect inactive.
`CCCCS(=O)(=O)N1C2=NC(C(=O)OC)=C(C(=O)OC)[C@@H]3N(C)c4ccccc4[C@]23C[C@H]1C(=O)OC` gave IMPase Li cell inactive and HTT ATP protect inactive[10 µM].
For OC(COCc1ccc(Cl)cc1)CN1CCN(CC(O)COCc2ccc(Cl)cc2)CC1 (centres undefined) the results were HttQ103 aggreg 4µM, IMPase Li cell inactive, NPSR antagonist inconclusive and HTT ATP protect inactive[10 µM].
For COc1ccc(Cl)cc1-c1n[nH]c(=S)o1 the results were HttQ103 aggreg inactive, IMPase Li cell 6.3µM, NPSR antagonist 6.3µM and HTT ATP protect inactive.
`Cc1cccc(C(=O)Nc2sc(-c3ccccc3)cc2C(=O)O)c1` gave HttQ103 aggreg inactive[9.22 µM], NPSR antagonist 13µM, ERK EGF inh inactive and HTT ATP protect inactive[10 µM].
CCOC(=O)N1CCC(c2cc(=O)n3[nH]c(C)c(-c4ccc(F)cc4)c3n2)CC1 was read as HttQ103 aggreg 11µM, IMPase Li cell inactive, NPSR antagonist inactive and HTT ATP protect inactive.
Screening Cc1ccc(S(=O)(=O)N2CCc3nc(COc4ccccc4)c4c(c3C2)CO[C@@H](C)C4)cc1 returned IMPase Li cell inactive and HTT ATP protect inactive[10 µM].
For Cc1ccc(C2CC(C(F)(F)F)n3nc(C(=O)NCc4c(C)nn(C)c4C)c(Cl)c3N2)cc1 (centres undefined) the results were HttQ103 aggreg 13µM, IMPase Li cell inactive, NPSR antagonist inconclusive and HTT ATP protect inactive.
`Cc1c(C(=O)NCc2ccc3c(c2)OCO3)sc2nc(-c3ccccc3)cn12` gave HttQ103 aggreg inactive, IMPase Li cell inactive, NPSR antagonist inactive and HTT ATP protect inactive.
`O=C(CSc1cccc[n+]1[O-])c1cc2ccccc2o1` gave HttQ103 aggreg inactive, IMPase Li cell inactive, NPSR antagonist 7.94µM and HTT ATP protect inactive[10 µM].
CN1CCN(c2ncc3nc(-c4ccc(Cl)cc4)c(=O)n(C)c3n2)CC1 was read as IMPase Li cell inactive and HTT ATP protect inactive.
For O=C1CN2CCN(CC2)CC(=O)Nc2ccc(cc2)S(=O)(=O)c2ccc(cc2)NC(=O)CN2CCN(CC2)CC(=O)Nc2ccc(cc2)S(=O)(=O)c2ccc(cc2)N1 the results were IMPase Li cell inactive and HTT ATP protect inactive[10 µM].
`Cc1ccc(Sc2c(O)c3ccccc3n(C)c2=O)cc1` gave HttQ103 aggreg inactive, IMPase Li cell 10µM, NPSR antagonist inactive and ERK EGF inh inactive.
CN(C)c1ccc(C=Nc2ccc(N(C)C)cc2)cc1 was read as HttQ103 aggreg inactive, IMPase Li cell inactive, NPSR antagonist inconclusive, ERK EGF inh inconclusive and HTT ATP protect inactive[10 µM].

Screening results: PubChem BioAssay, National Center for Advancing Translational Sciences (NCATS)
